This note sets out measurements from PubChem BioAssay (NCI).

Experiment in all cases: NCI-60 one-dose screen, 48 h (100 = growth as untreated, 0 = no growth, -100 = all killed)
In one experiment the test system is RPMI-8226 leukemia. Conditions: 10 µM unless noted.
The test system of the next experiment is OVCAR-8 ovarian. Conditions: 10 µM unless noted.
The subject of another experiment is OVCAR-5 ovarian. Conditions: 10 µM unless noted.
The test system of another experiment is OVCAR-4 ovarian. Conditions: 10 µM unless noted.
In the next experiment the test system is SK-OV-3 ovarian. Conditions: 10 µM unless noted.
For another experiment, the system named is IGROV1 ovarian. To be noted: 10 µM unless noted.
A further experiment deals with OVCAR-3 ovarian. Conditions: 10 µM unless noted.
Another experiment deals with HS 578T breast. Conditions: 10 µM.
A further experiment deals with NCI/ADR-RES ovarian. To be noted: 10 µM unless noted.
In the next experiment the test system is T-47D breast. To be noted: 10 µM unless noted.
A further experiment relates to BT-549 breast. To be noted: 10 µM unless noted.
Another experiment concerns MDA-MB-435 melanoma. To be noted: 10 µM unless noted.
For a further experiment, the system named is SW-620 colon. Conditions: 10 µM unless noted.
For a further experiment, the system named is MCF7 breast. Conditions: 10 µM unless noted.
A further experiment has as its system HCT-116 colon. Conditions: 10 µM unless noted.
The test system of another experiment is HCC-2998 colon. To be noted: 10 µM unless noted.
For the next experiment, the system named is KM12 colon. Conditions: 10 µM unless noted.

SMILES strings stand for the structures. About 83,000 compounds went through this panel and 20% of them were active in at least one assay; those are over-represented in the sample as a whole.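 48-hour exposure, single concentration, 96-well plates; percent growth endpoint where 0 means no net growth. Active: below 10.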 A number with no mark means an inactive call. Active and inactive are the calls of the source.

Consider `O=[N+]([O-])c1cccc([I+]c2ccccc2)c1`, for which the growth with RPMI-8226 leukemia was 27.9%; in the experiment with OVCAR-8 ovarian, 35%; in the experiment on OVCAR-5 ovarian, 96.1%; in the experiment with OVCAR-4 ovarian, 58.4%; in the experiment on SK-OV-3 ovarian it was 54.9%; with IGROV1 ovarian, 31.5%. The growth is 58.7% with OVCAR-3 ovarian; 49.6% in the experiment with HS 578T breast; 77.5% in the experiment on NCI/ADR-RES ovarian; 50.1% with T-47D breast; 63.3% in the experiment on BT-549 breast; 72.7% in the experiment on MDA-MB-435 melanoma. Moreover, the growth in the experiment on SW-620 colon was 40%; in the experiment on MCF7 breast, 37.6%; in the experiment with HCT-116 colon, 47.7%; in the experiment on HCC-2998 colon, 67.2%; in the experiment with KM12 colon, 60.5%.
Regarding `O=C(CCCCCCc1nc2ccc(Br)cc2[nH]1)NO`, the growth with RPMI-8226 leukemia was -4.38% (active); with OVCAR-8 ovarian, 4.11% (active); in the experiment on OVCAR-5 ovarian it was 8.25% (active); in the experiment with OVCAR-4 ovarian, 24%; in the experiment with SK-OV-3 ovarian it was -41.8% (active); in the experiment with IGROV1 ovarian, -9.43% (active). The growth is -2.31% (active) in the experiment on OVCAR-3 ovarian; 32.6% in the experiment on HS 578T breast; -31.3% (active) with NCI/ADR-RES ovarian; -32.3% (active) in the experiment on T-47D breast; 16.4% in the experiment on BT-549 breast; -10.5% (active) with MDA-MB-435 melanoma. For the same compound, the growth in the experiment with SW-620 colon was -76.8% (active); in the experiment on MCF7 breast, 1.84% (active); with HCT-116 colon, -89.2% (active); in the experiment with HCC-2998 colon, -51.7% (active); with KM12 colon, -65.4% (active).
For `Cn1c(=O)c2c3c(oc2c2ccccc21)C(=O)c1ccccc1C3=O`, the growth in the experiment with RPMI-8226 leukemia is 51.1%; with OVCAR-8 ovarian, 85.3%; with OVCAR-5 ovarian, 120%; in the experiment on OVCAR-4 ovarian it was 4.38% (active); in the experiment on SK-OV-3 ovarian, 93.6%; in the experiment with IGROV1 ovarian, 68.7%. Besides, the growth in the experiment on OVCAR-3 ovarian was 21.6%; in the experiment with HS 578T breast, 93.2%; in the experiment with NCI/ADR-RES ovarian, 76.9%; in the experiment with T-47D breast, 9.7% (active); in the experiment on BT-549 breast, 77.4%; in the experiment on MDA-MB-435 melanoma, 104%. In addition, the growth in the experiment on SW-620 colon was 86.2%; in the experiment on MCF7 breast, 68.4%; with HCT-116 colon, 71.7%; in the experiment with HCC-2998 colon it was 102%; in the experiment on KM12 colon, 91.5%.
Turning to `CN(C)c1ccc(N2Cc3ccccc3OC3=C2C(=O)c2c(O)ccc(O)c2C3=O)cn1`, the growth with RPMI-8226 leukemia was -17.2% (active); in the experiment on OVCAR-8 ovarian, -12.1% (active); with OVCAR-5 ovarian it was -50.6% (active); with OVCAR-4 ovarian, -98.2% (active); in the experiment with SK-OV-3 ovarian, -7.84% (active); in the experiment on IGROV1 ovarian it was -63.3% (active). Further, the growth was -95.8% (active) in the experiment on OVCAR-3 ovarian; 44.7% with HS 578T breast; 3.51% (active) with NCI/ADR-RES ovarian; -47.9% (active) in the experiment on T-47D breast; -71.2% (active) in the experiment on BT-549 breast; -21.3% (active) in the experiment on MDA-MB-435 melanoma. For the same compound, the growth in the experiment on SW-620 colon was -58.3% (active); in the experiment on MCF7 breast, -55% (active); in the experiment on HCT-116 colon, -86.8% (active); with HCC-2998 colon, -75.2% (active); with KM12 colon it was -41.9% (active).
For the compound `O=C1C2=C(C(=O)c3c(O)ccc(O)c31)N(c1ccc(N3CCOCC3)nc1)Cc1ccccc1O2`, the growth in the experiment with RPMI-8226 leukemia was -20.6% (active); with OVCAR-8 ovarian, -10.6% (active); with OVCAR-5 ovarian, -45.2% (active); in the experiment on OVCAR-4 ovarian, -97.8% (active); in the experiment with SK-OV-3 ovarian, 15.2%; in the experiment on IGROV1 ovarian, -70.5% (active). Moreover, the growth with OVCAR-3 ovarian is -97.3% (active); with HS 578T breast it was 27.5%; in the experiment on NCI/ADR-RES ovarian, 5.43% (active); with T-47D breast, -41% (active); in the experiment with BT-549 breast, -78.5% (active); in the experiment on MDA-MB-435 melanoma it was -28.6% (active). The growth in the experiment on SW-620 colon was -54.3% (active); in the experiment on MCF7 breast it was -34.2% (active); with HCT-116 colon, -84.5% (active); in the experiment on HCC-2998 colon, -66.3% (active); in the experiment with KM12 colon, -34.9% (active).
On to `CC1=C(C(=O)Nc2ccc(F)cc2)C(c2ccccc2)C2=C(CC(C)(C)CC2=O)N1` (configuration not stated), for which the growth was 41.3% in the experiment with RPMI-8226 leukemia; 73.3% with OVCAR-8 ovarian; 90.7% in the experiment on OVCAR-5 ovarian; 58.7% with OVCAR-4 ovarian; 97.2% in the experiment on SK-OV-3 ovarian; 84.3% with IGROV1 ovarian. Besides, the growth with OVCAR-3 ovarian is 70%; in the experiment on HS 578T breast, 82.5%; with NCI/ADR-RES ovarian, 79.7%; in the experiment on T-47D breast, 63.6%; with BT-549 breast it was 91.1%; in the experiment on MDA-MB-435 melanoma it was 90.3%. Besides, the growth is 89.7% with SW-620 colon; 67.1% with MCF7 breast; 73.6% with HCT-116 colon; 103% with HCC-2998 colon; 84.5% in the experiment on KM12 colon.
Consider `COc1ccc(C2C=C(c3ccc(Cl)cc3)N=C3SC=CN32)cc1` (configuration not stated), for which the growth with RPMI-8226 leukemia is 94.6%; with OVCAR-8 ovarian, 104%; in the experiment with OVCAR-5 ovarian, 121%; in the experiment on OVCAR-4 ovarian it was 97.4%; in the experiment on SK-OV-3 ovarian, 111%; with IGROV1 ovarian, 113%. Also, the growth with OVCAR-3 ovarian is 132%; in the experiment on HS 578T breast, 93.1%; in the experiment with NCI/ADR-RES ovarian, 104%; in the experiment with T-47D breast, 104%; in the experiment with BT-549 breast, 90.3%; in the experiment with MDA-MB-435 melanoma, 107%. Moreover, the growth with SW-620 colon was 97.7%; in the experiment on MCF7 breast it was 96.1%; with HCT-116 colon, 104%; in the experiment on HCC-2998 colon it was 119%; in the experiment on KM12 colon, 112%.
In the case of `O=C(Nc1cnc(C(F)(F)F)cn1)c1cc(Cl)ccc1O`, the growth is -21.7% (active) in the experiment with RPMI-8226 leukemia; 4.89% (active) in the experiment on OVCAR-8 ovarian; 28.3% with OVCAR-5 ovarian; 14% with OVCAR-4 ovarian; -5.59% (active) in the experiment on SK-OV-3 ovarian; 23.8% with IGROV1 ovarian. Also, the growth is 15.6% with OVCAR-3 ovarian; 8.53% (active) in the experiment on HS 578T breast; 8.26% (active) in the experiment on NCI/ADR-RES ovarian; -13.2% (active) with T-47D breast; -21.3% (active) with BT-549 breast; 5.89% (active) with MDA-MB-435 melanoma. Besides, the growth is 10.9% in the experiment with SW-620 colon; 6.48% (active) in the experiment on MCF7 breast; 1.13% (active) with HCT-116 colon; 14.6% in the experiment on HCC-2998 colon; 3.91% (active) in the experiment with KM12 colon.
With `Cc1cc(C)c([O-])c(CN(C)CCN(C)Cc2cc(C)cc(C)c2[O-])c1.O=C([O-])c1cccc(C(=O)[O-])n1.[Ti+4]`, the growth was -25.9% (active) in the experiment with RPMI-8226 leukemia; 20.9% in the experiment with OVCAR-8 ovarian; 22.1% in the experiment on OVCAR-5 ovarian; 22% in the experiment with OVCAR-4 ovarian; 34.3% with SK-OV-3 ovarian; 6.22% (active) in the experiment with IGROV1 ovarian. In addition, the growth was 9.53% (active) with OVCAR-3 ovarian; 0.477% (active) in the experiment with HS 578T breast; 7.88% (active) with NCI/ADR-RES ovarian; 28.4% in the experiment on T-47D breast; -0.731% (active) in the experiment with BT-549 breast; 6.53% (active) in the experiment with MDA-MB-435 melanoma. Also, the growth was -19.7% (active) in the experiment with SW-620 colon, 17.1% with MCF7 breast, 5.25% (active) in the experiment on HCC-2998 colon and 11% in the experiment with KM12 colon.
